Experimental data: the supplement of paper PMC10849652
Of roughly 8,800 targets only a part is listed; those with a hit were picked by preference. About 0.5% of all pairs of compound and target were hits.

Assays:
Assay in all cases: log2 fold change, soluble protein after heating vs DMSO (PISA); higher = thermal stabilisation; K562 lysate, 10 uM; active = over 0.2 and 3.5 SD of the protein, either way, in both replicates (recomputed)
alvocidib = compound: CN1CC[C@H](c2c(O)cc(O)c3c(=O)cc(-c4ccccc4Cl)oc23)[C@H](O)C1 [alvocidib]
Method in brief: (§1)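 Quantification was by TMTpro 16plex LC-MS/MS with equalised channel sums, applied to the supernatant after 21,000xg for 90 min. Samples were crude K562 extract at 1 mg/mL protein in PBS pH 7.4 with 1 mM MgCl2, treated with 10 μM compound for 30 min, heated for 3 min across 48°C-58°C, pooled and brought to 0.5% NP-40 at 4°C. Values are log-two fold changes in thermal stability relative to solvent controls, from duplicates.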

Tubastatin A = compound: CN1CCc2c(c3ccccc3n2Cc2ccc(C(=O)NO)cc2)C1 [Tubastatin A]
Method in brief: as §1

[1] = compound: CNC(=O)C1=CC=CC=C1NC2=NC(=NC=C2Cl)NC3=C(C=C(C=C3)N4CCOCC4)OC
Method in brief: as §1

defactinib = compound: CNC(=O)c1ccc(Nc2ncc(C(F)(F)F)c(NCc3nccnc3N(C)S(C)(=O)=O)n2)cc1 [defactinib]
Method in brief: as §1

[2] = compound: CNc1nc(-c2ccc3c(N)n[nH]c3c2)cc(N2C[C@@H](C(=O)NC3CCCCC3)CC[C@H]2C)n1
Method in brief: as §1

encorafenib = compound: COC(=O)N[C@@H](C)CNc1nccc(-c2cn(C(C)C)nc2-c2cc(Cl)cc(NS(C)(=O)=O)c2F)n1 [encorafenib]
Method in brief: as §1

[3] = compound: COC(=O)[C@H](CCSC)NC(=O)C1=C(C=C(C=C1)NC[C@H](CS)N)C2=CC=CC=C2
Method in brief: as §1

alisertib = compound: COc1cc(Nc2ncc3c(n2)-c2ccc(Cl)cc2C(c2c(F)cccc2OC)=NC3)ccc1C(=O)O [alisertib]
Method in brief: as §1

[4] = compound: COc1cc2nc(-c3cc(F)ccc3O)nc(N[C@@H]3CNC[C@H]3C(C)(C)O)c2cc1OC
Method in brief: as §1

gefitinib = compound: COc1cc2ncnc(Nc3ccc(F)c(Cl)c3)c2cc1OCCCN1CCOCC1 [gefitinib]
Method in brief: as §1

lapatinib = compound: CS(=O)(=O)CCNCc1ccc(-c2ccc3ncnc(Nc4ccc(OCc5cccc(F)c5)c(Cl)c4)c3c2)o1 [lapatinib]
Method in brief: as §1

pictilisib = compound: CS(=O)(=O)N1CCN(Cc2cc3nc(-c4cccc5[nH]ncc45)nc(N4CCOCC4)c3s2)CC1 [pictilisib]
Method in brief: as §1

crizotinib = compound: C[C@@H](Oc1cc(-c2cnn(C3CCNCC3)c2)cnc1N)c1c(Cl)ccc(F)c1Cl [crizotinib]
Method in brief: as §1

[5] = compound: C[C@H](C1=CC=C(C=C1)C(=O)NC2=C3C=CNC3=NC=C2)N
Method in brief: as §1

duvelisib = compound: C[C@H](Nc1ncnc2nc[nH]c12)c1cc2cccc(Cl)c2c(=O)n1-c1ccccc1 [duvelisib]
Method in brief: as §1

gandotinib = compound: Cc1cc(Nc2cc(CN3CCOCC3)c3nc(C)c(Cc4ccc(Cl)cc4F)n3n2)n[nH]1 [gandotinib]
Method in brief: as §1

tozasertib = compound: Cc1cc(Nc2cc(N3CCN(C)CC3)nc(Sc3ccc(NC(=O)C4CC4)cc3)n2)n[nH]1 [tozasertib]
Method in brief: as §1

doramapimod = compound: Cc1ccc(-n2nc(C(C)(C)C)cc2NC(=O)Nc2ccc(OCCN3CCOCC3)c3ccccc23)cc1 [doramapimod]
Method in brief: as §1

bafetinib = compound: Cc1ccc(NC(=O)c2ccc(CN3CC[C@H](N(C)C)C3)c(C(F)(F)F)c2)cc1Nc1nccc(-c2cncnc2)n1 [bafetinib]
Method in brief: as §1

[6] = compound: Cc1cccc(CC(=O)N2CCc3c2ccc(-c2cn(C)c4ncnc(N)c24)c3F)n1
Method in brief: as §1

Measured: log2 fold change

RPL8 (UniProt P62917)
inactive: alvocidib 0.007 | Tubastatin A 0.023 | [1] 0.02 | defactinib 0.038 | [2] 0.104 | encorafenib 0.022 | [3] -0.046 | alisertib 0.018 | [4] -0.008 | gefitinib 0.011 | lapatinib -0.005 | pictilisib 0.01 | crizotinib 0.059 | [5] 0.147 | duvelisib 0.008 | gandotinib -0.072 | tozasertib 0.033 | doramapimod -0.038 | bafetinib 0.071 | [6] -0.051

RFWD3 (UniProt Q6PCD5)
Chain of UniProt Q6PCD5 (Q6PCD5 whole entry, looked up): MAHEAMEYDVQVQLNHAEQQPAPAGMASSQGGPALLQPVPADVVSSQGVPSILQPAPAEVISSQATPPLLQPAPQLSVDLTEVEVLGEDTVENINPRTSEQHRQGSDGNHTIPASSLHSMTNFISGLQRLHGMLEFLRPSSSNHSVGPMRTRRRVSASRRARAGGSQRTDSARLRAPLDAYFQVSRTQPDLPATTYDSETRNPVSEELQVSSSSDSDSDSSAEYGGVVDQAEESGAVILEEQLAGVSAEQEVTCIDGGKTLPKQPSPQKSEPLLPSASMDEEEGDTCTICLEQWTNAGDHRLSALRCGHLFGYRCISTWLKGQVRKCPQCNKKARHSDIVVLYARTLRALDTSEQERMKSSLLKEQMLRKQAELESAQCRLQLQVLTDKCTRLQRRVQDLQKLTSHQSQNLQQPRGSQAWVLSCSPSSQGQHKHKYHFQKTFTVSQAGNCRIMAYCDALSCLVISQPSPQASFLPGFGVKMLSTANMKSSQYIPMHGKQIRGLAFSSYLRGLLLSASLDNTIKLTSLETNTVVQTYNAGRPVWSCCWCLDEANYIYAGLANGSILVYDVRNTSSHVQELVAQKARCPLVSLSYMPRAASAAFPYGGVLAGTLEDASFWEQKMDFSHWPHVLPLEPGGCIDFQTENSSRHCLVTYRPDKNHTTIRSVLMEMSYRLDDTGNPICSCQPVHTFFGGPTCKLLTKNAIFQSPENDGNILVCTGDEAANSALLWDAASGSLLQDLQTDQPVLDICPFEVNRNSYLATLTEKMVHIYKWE
inactive: alvocidib -0.057 | Tubastatin A 0.065 | [1] 0.051 | defactinib 0.082 | [2] -0.057 | encorafenib 0.1 | [3] -0.052 | alisertib 0.114 | gefitinib -0.057 | pictilisib -0.12 | crizotinib -0.066 | [5] 0.036 | duvelisib 0.041 | gandotinib 0.004 | tozasertib -0.037 | doramapimod 0.036 | bafetinib -0.04 | [6] 0.107

RABGGTB (UniProt P53611)
Chain of UniProt P53611 (P53611 whole entry, looked up): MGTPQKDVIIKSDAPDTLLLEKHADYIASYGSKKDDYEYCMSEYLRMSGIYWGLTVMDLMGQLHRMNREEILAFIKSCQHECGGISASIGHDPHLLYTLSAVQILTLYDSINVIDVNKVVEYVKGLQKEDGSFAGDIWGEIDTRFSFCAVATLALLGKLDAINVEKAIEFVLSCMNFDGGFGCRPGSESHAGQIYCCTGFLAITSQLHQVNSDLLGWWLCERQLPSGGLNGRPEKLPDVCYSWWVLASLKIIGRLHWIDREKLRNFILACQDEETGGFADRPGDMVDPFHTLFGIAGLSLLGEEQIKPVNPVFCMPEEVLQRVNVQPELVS
inactive: alvocidib -0.015 | Tubastatin A -0.043 | [1] -0.025 | defactinib 0.031 | [2] -0.021 | encorafenib 0.044 | [3] 0.065 | alisertib 0.005 | [4] 0.002 | gefitinib -0.002 | lapatinib -0.02 | pictilisib 0.006 | crizotinib -0.031 | [5] 0.135 | duvelisib 0.043 | gandotinib -0.051 | tozasertib -0.023 | doramapimod 0.016 | bafetinib -0.087 | [6] 0.028

RNF149 (UniProt Q8NC42)
Chain of UniProt Q8NC42 (Q8NC42 whole entry, looked up): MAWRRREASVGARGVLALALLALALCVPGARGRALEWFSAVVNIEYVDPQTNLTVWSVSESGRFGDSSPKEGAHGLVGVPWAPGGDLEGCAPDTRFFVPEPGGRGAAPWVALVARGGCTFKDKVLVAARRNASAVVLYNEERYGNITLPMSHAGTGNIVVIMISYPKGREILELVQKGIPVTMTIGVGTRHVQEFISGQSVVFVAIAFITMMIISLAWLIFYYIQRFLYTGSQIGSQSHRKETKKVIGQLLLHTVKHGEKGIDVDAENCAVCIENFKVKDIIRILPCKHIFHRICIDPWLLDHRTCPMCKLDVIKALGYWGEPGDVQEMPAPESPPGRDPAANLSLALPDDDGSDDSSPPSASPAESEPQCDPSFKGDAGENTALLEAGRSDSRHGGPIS
active: alisertib -0.483
inactive: alvocidib -0.038 | Tubastatin A -0.047 | [1] 0.02 | defactinib 0.028 | [2] 0.004 | [4] -0.059 | gefitinib -0.075 | lapatinib 0.073 | pictilisib -0.025 | crizotinib -0.006 | [5] -0.039 | duvelisib -0.025 | gandotinib -0.026 | doramapimod -0.099 | bafetinib -0.105 | [6] -0.013

RNF113A (UniProt O15541)
inactive: alvocidib -0.062 | Tubastatin A 0.05 | [1] 0.014 | defactinib -0.013 | [2] 0.022 | encorafenib -0.019 | [3] -0.017 | alisertib -0.015 | [4] 0.015 | gefitinib 0.004 | lapatinib 0.012 | pictilisib 0.021 | crizotinib 0.024 | [5] -0.072 | duvelisib -0.009 | gandotinib 0.068 | tozasertib 0.002 | doramapimod 0.016 | bafetinib 0 | [6] 0.034

RAD51C (UniProt O43502)
inactive: alvocidib 0.061 | Tubastatin A -0.081 | [1] 0.002 | defactinib 0.035 | [2] 0.072 | encorafenib -0.058 | [3] 0.004 | alisertib -0.005 | [4] 0.047 | gefitinib -0.016 | lapatinib -0.042 | pictilisib -0.023 | crizotinib -0.074 | [5] -0.006 | duvelisib 0.022 | gandotinib 0.065 | tozasertib -0.089 | doramapimod 0.074 | bafetinib -0.119 | [6] -0.044

RPL31 (UniProt P62899)
inactive: alvocidib -0.013 | Tubastatin A 0.032 | [1] -0.042 | defactinib -0.024 | [2] 0.044 | encorafenib -0.016 | [3] 0.035 | alisertib 0.033 | [4] -0.015 | gefitinib -0.035 | lapatinib -0.01 | pictilisib 0.009 | crizotinib 0.016 | [5] -0.006 | duvelisib 0.004 | gandotinib 0.005 | tozasertib -0.006 | doramapimod -0.041 | bafetinib -0.023 | [6] 0.029

SATB2 (UniProt Q9UPW6)
Chain of UniProt Q9UPW6 (Q9UPW6 whole entry, looked up): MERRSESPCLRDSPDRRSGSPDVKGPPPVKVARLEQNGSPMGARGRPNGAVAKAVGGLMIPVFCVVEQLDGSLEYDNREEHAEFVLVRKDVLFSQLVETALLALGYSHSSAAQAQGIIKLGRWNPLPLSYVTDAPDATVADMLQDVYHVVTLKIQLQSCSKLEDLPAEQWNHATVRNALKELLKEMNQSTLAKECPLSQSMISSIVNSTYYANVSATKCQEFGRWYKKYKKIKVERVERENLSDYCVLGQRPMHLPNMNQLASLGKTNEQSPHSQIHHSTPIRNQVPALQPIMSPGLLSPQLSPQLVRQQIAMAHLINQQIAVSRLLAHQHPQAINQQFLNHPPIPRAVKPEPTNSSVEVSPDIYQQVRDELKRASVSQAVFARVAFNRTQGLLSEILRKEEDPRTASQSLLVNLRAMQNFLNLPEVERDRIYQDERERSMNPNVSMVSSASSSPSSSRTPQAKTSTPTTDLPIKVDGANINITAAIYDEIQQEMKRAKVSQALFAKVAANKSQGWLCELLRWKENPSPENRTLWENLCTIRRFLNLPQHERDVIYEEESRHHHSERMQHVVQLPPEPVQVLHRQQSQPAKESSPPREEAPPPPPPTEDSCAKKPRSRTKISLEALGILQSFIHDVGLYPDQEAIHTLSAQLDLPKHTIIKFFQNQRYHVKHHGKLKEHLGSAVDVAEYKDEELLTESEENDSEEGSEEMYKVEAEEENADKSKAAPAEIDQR
inactive: alvocidib 0.047 | Tubastatin A -0.096 | [1] -0.019 | defactinib -0.022 | [2] -0.031 | encorafenib 0.053 | [3] -0.022 | alisertib 0.024 | [4] -0.008 | gefitinib 0.01 | lapatinib -0.009 | crizotinib 0.009 | [5] 0.042 | duvelisib 0.03 | gandotinib -0.039 | tozasertib -0.008 | doramapimod 0.002 | [6] -0.008

RNF181 (UniProt Q9P0P0)
Chain of UniProt Q9P0P0 (Q9P0P0 whole entry, looked up): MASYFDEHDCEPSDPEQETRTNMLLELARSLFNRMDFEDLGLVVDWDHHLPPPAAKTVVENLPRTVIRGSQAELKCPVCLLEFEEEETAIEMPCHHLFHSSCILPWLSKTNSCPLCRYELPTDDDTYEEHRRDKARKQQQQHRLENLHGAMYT
inactive: alvocidib 0 | Tubastatin A 0.021 | [1] 0.037 | defactinib 0.044 | [2] -0.008 | encorafenib 0.029 | [3] -0.201 | alisertib -0.011 | [4] -0.004 | gefitinib -0.083 | lapatinib 0.079 | pictilisib -0.069 | crizotinib 0.049 | [5] 0.057 | duvelisib 0.028 | gandotinib -0.042 | tozasertib 0.054 | doramapimod 0.057 | bafetinib -0.03 | [6] 0.01

RETREG2 (UniProt Q8NC44)
Chain of UniProt Q8NC44 (Q8NC44 whole entry, looked up): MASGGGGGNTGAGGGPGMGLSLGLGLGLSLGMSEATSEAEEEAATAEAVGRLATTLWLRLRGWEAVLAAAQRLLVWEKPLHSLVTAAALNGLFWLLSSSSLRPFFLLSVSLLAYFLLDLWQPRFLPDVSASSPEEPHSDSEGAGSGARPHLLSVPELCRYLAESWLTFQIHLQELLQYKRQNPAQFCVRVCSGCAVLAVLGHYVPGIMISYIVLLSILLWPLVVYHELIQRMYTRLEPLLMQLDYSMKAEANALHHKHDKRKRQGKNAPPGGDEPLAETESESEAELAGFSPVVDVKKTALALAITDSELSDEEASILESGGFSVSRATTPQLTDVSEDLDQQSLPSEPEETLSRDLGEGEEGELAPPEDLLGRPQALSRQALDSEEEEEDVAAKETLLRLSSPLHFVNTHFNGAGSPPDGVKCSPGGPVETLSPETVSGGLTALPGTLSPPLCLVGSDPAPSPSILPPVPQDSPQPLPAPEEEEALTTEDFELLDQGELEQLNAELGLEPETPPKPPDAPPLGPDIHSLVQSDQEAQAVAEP
inactive: alvocidib -0.069 | Tubastatin A -0.025 | [1] 0 | defactinib -0.12 | encorafenib -0.002 | [3] -0.096 | alisertib -0.029 | [4] -0.007 | gefitinib -0.058 | lapatinib -0.051 | pictilisib -0.037 | crizotinib -0.074 | [5] -0.052 | gandotinib -0.052 | tozasertib 0.025 | doramapimod -0.005 | bafetinib -0.141 | [6] 0.122

RPS4X (UniProt P62701)
inactive: alvocidib 0.039 | Tubastatin A 0.032 | [1] -0.03 | defactinib -0.027 | [2] 0.029 | encorafenib -0.036 | [3] 0.063 | alisertib 0.004 | [4] 0.002 | gefitinib -0.028 | lapatinib -0.006 | pictilisib 0.009 | crizotinib -0.024 | [5] 0.209 | duvelisib 0.012 | gandotinib -0.038 | tozasertib -0.018 | doramapimod -0.01 | bafetinib -0.008 | [6] -0.04

RNASEL (UniProt Q05823)
Chain of UniProt Q05823 (Q05823 whole entry, looked up): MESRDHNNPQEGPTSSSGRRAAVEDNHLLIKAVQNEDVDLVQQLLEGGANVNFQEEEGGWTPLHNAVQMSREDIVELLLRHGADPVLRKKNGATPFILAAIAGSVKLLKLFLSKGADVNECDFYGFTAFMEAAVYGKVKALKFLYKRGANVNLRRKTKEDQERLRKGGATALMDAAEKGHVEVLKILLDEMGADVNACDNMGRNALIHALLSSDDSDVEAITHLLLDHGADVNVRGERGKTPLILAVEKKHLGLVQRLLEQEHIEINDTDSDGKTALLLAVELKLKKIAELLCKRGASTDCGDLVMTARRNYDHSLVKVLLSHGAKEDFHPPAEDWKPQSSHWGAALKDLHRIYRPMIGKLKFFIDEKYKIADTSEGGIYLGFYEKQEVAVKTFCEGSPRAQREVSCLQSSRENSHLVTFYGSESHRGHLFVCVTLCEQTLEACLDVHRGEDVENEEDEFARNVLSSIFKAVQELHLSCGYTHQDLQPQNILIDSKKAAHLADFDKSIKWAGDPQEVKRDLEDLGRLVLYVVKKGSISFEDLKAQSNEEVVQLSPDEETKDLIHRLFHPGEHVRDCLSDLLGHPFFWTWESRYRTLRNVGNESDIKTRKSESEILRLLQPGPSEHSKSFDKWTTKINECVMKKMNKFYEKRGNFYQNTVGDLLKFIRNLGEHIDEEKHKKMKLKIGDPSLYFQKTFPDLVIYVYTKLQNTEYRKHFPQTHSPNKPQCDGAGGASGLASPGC
inactive: alvocidib 0.054 | Tubastatin A -0.094 | [1] -0.034 | defactinib -0.02 | [2] 0.012 | encorafenib 0.029 | [3] 0.144 | alisertib -0.074 | [4] -0.035 | gefitinib 0.061 | lapatinib -0.034 | pictilisib -0.076 | crizotinib -0.04 | [5] -0.011 | duvelisib 0.007 | gandotinib -0.068 | tozasertib -0.014 | doramapimod -0.007 | bafetinib -0.018 | [6] -0.013

RETSAT (UniProt Q6NUM9)
Chain of UniProt Q6NUM9 (Q6NUM9 whole entry, looked up): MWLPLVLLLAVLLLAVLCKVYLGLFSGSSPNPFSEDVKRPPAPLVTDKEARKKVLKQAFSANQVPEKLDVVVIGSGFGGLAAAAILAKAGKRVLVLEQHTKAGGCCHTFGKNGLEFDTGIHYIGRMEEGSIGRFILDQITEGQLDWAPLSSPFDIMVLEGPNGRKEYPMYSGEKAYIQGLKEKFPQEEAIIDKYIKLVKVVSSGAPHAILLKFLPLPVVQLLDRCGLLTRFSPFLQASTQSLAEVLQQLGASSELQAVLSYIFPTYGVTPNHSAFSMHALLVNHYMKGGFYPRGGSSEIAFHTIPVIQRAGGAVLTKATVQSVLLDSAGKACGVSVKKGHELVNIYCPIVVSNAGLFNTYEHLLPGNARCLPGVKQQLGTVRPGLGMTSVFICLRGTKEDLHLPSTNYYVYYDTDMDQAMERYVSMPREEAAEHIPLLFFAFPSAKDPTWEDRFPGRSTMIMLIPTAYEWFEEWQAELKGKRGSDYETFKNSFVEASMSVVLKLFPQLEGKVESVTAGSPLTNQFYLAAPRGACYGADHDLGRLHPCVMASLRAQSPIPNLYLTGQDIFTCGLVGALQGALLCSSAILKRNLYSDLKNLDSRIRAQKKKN
inactive: alvocidib -0.114 | Tubastatin A 0.179 | [1] -0.071 | defactinib -0.045 | [2] 0.402 | encorafenib 0.079 | [3] 0.025 | [4] -0.059 | lapatinib 0.056 | pictilisib -0.048 | crizotinib -0.329 | [5] -0.159 | duvelisib 0.039 | gandotinib 0.167 | tozasertib -0.024 | doramapimod 0.006 | bafetinib -0.097 | [6] 0.391

RPS6KA5 (UniProt O75582)
inactive: alvocidib 0.193 | Tubastatin A -0.239 | [1] 0.009 | defactinib 0.019 | [2] 0.072 | encorafenib 0.054 | [3] -0.005 | alisertib 0.041 | [4] 0.104 | gefitinib 0.11 | lapatinib -0.024 | crizotinib 0.028 | [5] 0.13 | duvelisib -0.011 | gandotinib -0.23 | tozasertib 0.106 | doramapimod -0.043 | [6] -0.032

SAP30 (UniProt O75446)
Chain of UniProt O75446 (O75446 whole entry, looked up): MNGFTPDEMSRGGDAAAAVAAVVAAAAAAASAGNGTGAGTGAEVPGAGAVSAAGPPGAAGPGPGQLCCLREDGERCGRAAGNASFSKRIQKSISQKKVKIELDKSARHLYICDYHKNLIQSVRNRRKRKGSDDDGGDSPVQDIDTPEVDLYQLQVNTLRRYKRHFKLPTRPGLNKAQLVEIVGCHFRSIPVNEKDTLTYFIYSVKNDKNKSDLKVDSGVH
inactive: alvocidib -0.022 | defactinib -0.028 | [2] 0.089 | encorafenib -0.007 | [3] 0.053 | alisertib 0.044 | [4] 0.087 | gefitinib -0.285 | lapatinib -0.064 | pictilisib -0.036 | crizotinib 0.044 | [5] 0.042 | duvelisib 0.004 | gandotinib -0.036 | tozasertib -0.056 | doramapimod 0.013 | bafetinib -0.073 | [6] 0.012

SCNM1 (UniProt Q9BWG6)
Chain of UniProt Q9BWG6 (Q9BWG6 whole entry, looked up): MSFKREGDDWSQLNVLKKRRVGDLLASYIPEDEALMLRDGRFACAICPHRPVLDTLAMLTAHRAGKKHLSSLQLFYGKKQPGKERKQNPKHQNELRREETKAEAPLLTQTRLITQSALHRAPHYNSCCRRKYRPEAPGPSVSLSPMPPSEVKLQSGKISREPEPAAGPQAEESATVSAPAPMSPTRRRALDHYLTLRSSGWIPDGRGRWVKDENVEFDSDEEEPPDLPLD
inactive: alvocidib -0.005 | Tubastatin A 0.035 | [1] 0.117 | [2] 0.127 | encorafenib 0.115 | [3] -0.311 | alisertib 0.035 | [4] 0.15 | gefitinib 0.114 | lapatinib 0.006 | crizotinib 0.057 | [5] 0.022 | duvelisib 0.057 | gandotinib 0.015 | tozasertib -0.039 | doramapimod -0.017 | [6] -0.157
